Source: PubChem BioAssay
Active and inactive are the calls of the source.

Legend:
[1] = test system: Plasmodium falciparum Sir2 (PF13_0152, Sir2A); assay: Plasmodium falciparum Sir2A binding compounds – biochemical, small-molecule microarray, 635 nm fluorescence, primary screen (AID 1098); conditions: fluorescence 635 nm, higher = more signal;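 further: score merges spot fluorescence intensity with its signal-to-noise ratio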
[2] = probe aDKK1 binding to arrayed compounds – biochemical, biotinylated probe, 635/667 nm fluorescence, primary screen (AID 1099); conditions: small-molecule microarray, higher = more signal;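 further: score merges 667nm spot fluorescence with signal to noise across triplicate slides; reference of the scale not given here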
[3] = probe aCHRDL2 binding to arrayed compounds – biochemical, biotinylated probe, 635/667 nm fluorescence, primary screen (AID 1100); conditions: small-molecule microarray, higher = more signal
[4] = change in splice reporter luminescence, either direction, cell-based, HEK293, spliceosome inhibition project, primary screen (AID 1101); conditions: HEK293 splicing luciferase reporter, 24 h, higher = more signal, called active from +8 up or from −8 down;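 further: HEK293 cells carrying a splicing-competent luciferase reporter gene; test concentration not given here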
[5] = molecular target: Fibroblast growth factor 10 (Homo sapiens) (UniProt O15520); assay: compounds binding fibroblast growth factor 10 – biochemical, small-molecule microarray, 635 nm fluorescence, primary screen (AID 1102); conditions: FGF10 binding, fluorescence 635 nm, higher = more signal
Chain of Fibroblast growth factor 10 (Homo sapiens) (O15520 whole entry, looked up): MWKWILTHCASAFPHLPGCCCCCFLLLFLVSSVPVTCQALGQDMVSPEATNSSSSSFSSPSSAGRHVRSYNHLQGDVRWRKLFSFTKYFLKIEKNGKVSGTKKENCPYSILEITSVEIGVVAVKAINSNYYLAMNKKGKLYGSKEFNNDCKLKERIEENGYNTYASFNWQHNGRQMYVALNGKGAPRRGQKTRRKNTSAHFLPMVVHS

[6] = test system: glycogen synthase kinase-3 (GSK3A per assay name; protocol says GSK3B); assay: compounds binding glycogen synthase kinase-3 – biochemical, small-molecule microarray, 635 nm fluorescence, GSK3A, primary screen (AID 1103); conditions: fluorescence 635 nm, higher = more signal; further: the record names both GSK3A and GSK3B
[7] = molecular target: Epidermal growth factor receptor (Homo sapiens) (UniProt P00533); assay: compounds binding epidermal growth factor receptor – biochemical, small-molecule microarray, 635 nm fluorescence, primary screen (AID 1104); conditions: EGFR binding, higher = more signal;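 further: score merges 667 nm emission intensity with spot signal to noise over triplicate slides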
Chain of Epidermal growth factor receptor (Homo sapiens) (P00533 whole entry, looked up): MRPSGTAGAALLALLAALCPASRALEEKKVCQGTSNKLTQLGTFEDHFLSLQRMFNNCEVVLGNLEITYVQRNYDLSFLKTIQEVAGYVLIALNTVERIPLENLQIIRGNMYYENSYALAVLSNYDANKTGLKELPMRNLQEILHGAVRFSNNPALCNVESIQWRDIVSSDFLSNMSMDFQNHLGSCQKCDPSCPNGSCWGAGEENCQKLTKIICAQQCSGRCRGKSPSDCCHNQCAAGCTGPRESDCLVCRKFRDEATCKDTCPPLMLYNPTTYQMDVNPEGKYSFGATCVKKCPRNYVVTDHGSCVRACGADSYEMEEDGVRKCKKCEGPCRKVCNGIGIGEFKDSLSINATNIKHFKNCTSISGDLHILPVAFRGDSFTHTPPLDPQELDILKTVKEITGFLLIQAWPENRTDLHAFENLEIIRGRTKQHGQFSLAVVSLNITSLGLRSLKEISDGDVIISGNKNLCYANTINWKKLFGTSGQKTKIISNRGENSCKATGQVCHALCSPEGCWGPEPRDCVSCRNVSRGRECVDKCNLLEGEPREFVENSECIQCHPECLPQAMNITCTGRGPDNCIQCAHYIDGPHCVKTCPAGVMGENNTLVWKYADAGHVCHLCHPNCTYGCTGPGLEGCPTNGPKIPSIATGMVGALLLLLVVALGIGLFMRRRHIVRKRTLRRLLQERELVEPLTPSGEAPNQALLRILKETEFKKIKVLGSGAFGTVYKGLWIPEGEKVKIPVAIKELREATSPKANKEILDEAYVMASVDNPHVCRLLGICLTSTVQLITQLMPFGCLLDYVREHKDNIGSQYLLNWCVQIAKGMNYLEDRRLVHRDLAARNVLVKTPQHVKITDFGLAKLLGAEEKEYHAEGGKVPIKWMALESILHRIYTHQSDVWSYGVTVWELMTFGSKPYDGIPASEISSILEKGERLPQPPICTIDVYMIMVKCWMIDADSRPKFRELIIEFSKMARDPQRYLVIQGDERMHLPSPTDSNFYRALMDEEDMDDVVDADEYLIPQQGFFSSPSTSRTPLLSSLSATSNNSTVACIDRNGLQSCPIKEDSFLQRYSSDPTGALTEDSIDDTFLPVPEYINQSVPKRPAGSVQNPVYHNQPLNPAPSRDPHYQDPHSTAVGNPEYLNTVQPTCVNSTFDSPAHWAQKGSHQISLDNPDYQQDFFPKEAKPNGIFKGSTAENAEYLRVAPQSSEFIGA

[8] = molecular target: Follistatin-related protein 3 (Homo sapiens) (UniProt O95633); assay: compounds binding follistatin-related protein 3 – biochemical, small-molecule microarray, 635 nm fluorescence, primary screen (AID 1105); conditions: FSTL3 binding, higher = more signal;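 further: score merges emission near 667 nm and signal to noise per printed spot across three slides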
Chain of Follistatin-related protein 3 (Homo sapiens) (O95633 whole entry, looked up): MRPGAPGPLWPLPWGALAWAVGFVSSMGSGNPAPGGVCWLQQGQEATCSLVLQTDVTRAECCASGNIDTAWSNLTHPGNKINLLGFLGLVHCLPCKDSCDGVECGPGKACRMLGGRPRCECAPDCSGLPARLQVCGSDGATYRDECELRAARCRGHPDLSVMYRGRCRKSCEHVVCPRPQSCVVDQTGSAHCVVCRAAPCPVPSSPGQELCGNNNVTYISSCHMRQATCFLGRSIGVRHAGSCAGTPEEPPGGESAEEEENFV

[9] = molecular target: Dickkopf-related protein 1 (Homo sapiens) (UniProt O94907); assay: small molecules binding DKK1 protein – biochemical, small-molecule microarray, 635 nm fluorescence scan, primary screen (AID 1106); conditions: higher = more signal;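 further: score merges emission near 667 nm with signal to noise over three replicate slides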
Chain of Dickkopf-related protein 1 (Homo sapiens) (O94907 whole entry, looked up): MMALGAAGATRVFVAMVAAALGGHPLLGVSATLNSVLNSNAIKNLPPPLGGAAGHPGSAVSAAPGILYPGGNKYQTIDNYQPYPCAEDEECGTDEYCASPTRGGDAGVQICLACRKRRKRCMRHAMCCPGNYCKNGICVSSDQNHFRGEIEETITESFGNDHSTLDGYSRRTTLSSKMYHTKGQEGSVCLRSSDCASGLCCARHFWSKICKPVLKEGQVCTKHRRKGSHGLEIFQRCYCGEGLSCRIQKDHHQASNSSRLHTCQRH

[10] = test system: Inhibin beta A chain (activin A); assay: small molecules binding activin A – biochemical, small-molecule microarray, 635 nm fluorescence scan, primary screen (AID 1107); conditions: INHBA, higher = more signal;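 further: mouse activin A protein probed at 4.33 µg/mL on printed slides; score merges bound-protein fluorescence near 667 nm with spot signal-to-noise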

| Compound | composite z-score [1] | composite z-score [2] | composite z-score [3] | z-score [4] | composite z-score [5] | composite z-score [6] | composite z-score [7] | composite z-score [8] | composite z-score [9] | composite z-score [10] |
| --- | --- | --- | --- | --- | --- | --- | --- | --- | --- | --- |
| C=C(COC)/C(=C/C[C@H](OC(=O)c1ccncc1)c1ccccc1OCCO)c1cc(C(=O)OC)ccc1OC | 0.515 | -0.0213 | -0.331 | -0.0627 (inactive) | 1.25 | 0.684 | 0.0709 | 1.33 | 0.242 | 1 |
| O=C1C2C=CC(C(O)c3cccc(O)c3)N(Nc3ccc([N+](=O)[O-])cc3)C2C(=O)N1c1ccccc1 (stereo not given) | 0.367 | 0.158 | 0.451 | 0.663 (inactive) | 1.07 | 0.672 | 0.254 | 0.444 | 0.239 | 0.199 |
| C[N+](C)(C)CCCC[C@@H]1NC(=O)[C@@H]2C[C@H](C(=O)NCCCCCCN)[C@H](c3cccc(OCCO)c3)N2C1=O | 1.16 | 1.85 | 1.14 | -0.111 (inactive) | 0.766 | 1.29 | 0.132 | 0.776 | 0.695 | 1.4 |
| COc1cc2c(cc1O)C(C1CC1)N(Cc1cccc(OC(F)(F)F)c1)CC2 (stereo not given) | -0.102 | 0.149 | 0.542 | 0.654 (inactive) | -0.293 | -0.567 | -0.881 | -0.0671 | -0.248 | 1.45 |
| Cc1ccc(N2C(=O)c3ccccc3[C@@H](C(=O)NCCCN(C)C)[C@@H]2c2ccc(CO)cc2)nc1 | 0.451 | 1.51 | 0.824 | -0.556 (inactive) | -0.514 | -0.298 | 0.239 | 0.102 | -0.06 | -0.153 |
| CCCC=C(CCC)[C@@H](NC(=O)c1cccs1)c1ccc(C(=O)OC)cc1 | 0.366 | 1.96 | 0.824 | -0.571 (inactive) | 1.31 | 0.625 | 0.782 | 0.89 | 0.473 | -0.032 |
| O=C1OCCC=C[C@H]2OC34C=CCN(c5ccc6ccccc6c5)C(=O)[C@H]3N(CCCO)C(=O)[C@@H]4C12 (stereo not given in full) | 0.933 | -0.258 | 0.637 | -1 (inactive) | -1.62 | -2.21 | -1.93 | -1.94 | -1.8 | -2.42 |
| CC1CC/C=C\[C@H]2OC34C=CCN(c5ccc6ccccc6c5)C(=O)[C@H]3N(CCCO)C(=O)[C@@H]4C2C(=O)O1 (stereo not given in full) | 0.0565 | -0.179 | 1.07 | 0.738 (inactive) | -1.32 | -0.592 | -1.2 | -0.912 | -2.16 | -0.223 |
| O=C1O[C@@H](c2ccccc2)[C@@H](c2ccccc2)N2[C@@H](c3ccc(O)cc3)[C@]3(C(=O)Nc4ccc(C#CCCO)cc43)[C@@H](C(=O)N3CCN(c4ncccn4)CC3)[C@H]12 | 1.64 | -1.25 | -1.14 | -0.116 (inactive) | 1.4 | 1.29 | 0.103 | 0.89 | -0.0103 | -0.0153 |
| CC(C)C(CO)N1C(=O)[C@@H]2C3C(=O)OCCC/C=C\[C@H]3OC23C=CCN(Cn2nnc4ccccc42)C(=O)[C@@H]13 (stereo not given in full) | 0.192 | -0.0842 | 0.543 | 0.323 (inactive) | -0.727 | -0.2 | -0.636 | -0.359 | -1.13 | 0.223 |
| Cn1cccc1C(O)C1C=CC2C(=O)N(c3ccccc3)C(=O)C2N1Nc1ccccc1 (stereo not given) | 1.19 | 0.966 | 1.04 | -0.441 (inactive) | 1.3 | 1.27 | 0.671 | 1.41 | 0.456 | 0.865 |
| COC(=O)C1=CC(CCCO)=CC(c2cccs2)N(C)C=C1C(=O)OC (stereo not given) | 1.52 | 0.122 | 0.187 | 0.844 (inactive) | -0.604 | -1.39 | -0.904 | 0.0507 | -0.442 | 0.788 |
| CC(C)N1C(=O)C[C@@](C(=O)O)(c2ccc([N+](=O)[O-])cc2)[C@H]1c1ccc(CO)cc1 | 1.08 | 0.744 | 1.11 | -0.186 (inactive) | -0.443 | -0.381 | -1.12 | -0.633 | -0.803 | 0.593 |
| COc1cc(OC)c(C(O)C2C=CC3C(=O)N(Cc4ccccc4)C(=O)C3N2n2cnnc2)cc1Br (stereo not given) | 1.36 | 0.287 | 0.373 | -1.21 (inactive) | 1.05 | 1.26 | -0.496 | 0.777 | -1.05 | -0.769 |
| C=CCC(OC(C)=O)[C@@H]1[C@@H](N(Cc2ccc(-c3cccc(C(F)(F)F)c3)o2)C(=O)c2ccc(-c3ccccc3)cc2)c2cc(OCCCO)ccc2N1C(=O)Cc1ccc2ccccc2c1 (stereo not given in full) | -0.417 | -0.155 | 0.532 | -0.435 (inactive) | -0.186 | -1.22 | -0.782 | -0.116 | -0.403 | 0.841 |
| Cc1ccc(S[C@]2(C(=O)NCC(F)(F)F)CC(=O)N(Cc3cc(C(F)(F)F)cc(C(F)(F)F)c3)[C@@H]2c2ccc(CO)cc2I)cc1 | 1.4 | -0.647 | 1.02 | -0.719 (inactive) | -1.03 | -0.466 | -0.552 | 0.0535 | -1.26 | 0.948 |

| Compound | composite z-score [1] | composite z-score [2] | composite z-score [3] | z-score [4] | composite z-score [5] | composite z-score [6] | composite z-score [7] | composite z-score [8] | composite z-score [9] | composite z-score [10] |
| --- | --- | --- | --- | --- | --- | --- | --- | --- | --- | --- |
| CCCC=C(CCC)[C@@H](NP(=O)(c1ccccc1)c1ccccc1)c1ccc(-c2ccccc2)cc1 | 0.517 | 0.719 | 0.581 | -2.98 (inactive) | 1.11 | 1.27 | 0.183 | 1.18 | -0.0014 | 0.479 |
| C=CCC(OC(C)=O)[C@@H]1[C@@H](N(Cc2ccc(-c3cccc(C(F)(F)F)c3)o2)C(=O)Cc2ccc(OC)cc2)c2cc(OCCCO)ccc2N1C(=O)c1ccc(-c2ccccc2)cc1 (stereo not given in full) | -0.318 | -0.0755 | 0.541 | -1.13 (inactive) | -0.165 | -0.522 | -0.577 | -0.119 | -0.434 | 1.39 |
| CCOC(=O)C1=C[C@@H](C(C)C)N(S(=O)(=O)c2ccc(C)cc2)[C@H]1c1ccc(C(F)(F)F)cc1 | 0.794 | 0.374 | 0.703 | 0.317 (inactive) | 0.896 | 0.898 | 0.593 | 1.39 | 0.441 | 0.372 |
| COC(=O)[C@@H]1N=C(c2ccc(OCCCO)cc2)O[C@@H]1C | -0.0756 | 0.017 | 0.795 | 0.04 (inactive) | 0.965 | 0.16 | -0.55 | -0.0372 | 0.0375 | -0.004 |
| CS(=O)(=O)CCOC(=O)C1=CC(CCCO)=CC(c2ccc(CN3CCCC3)cc2)N(Cc2sc3ccccc3c2Cl)C=C1C(=O)OCCS(C)(=O)=O (stereo not given) | 1.37 | 0.518 | -0.0725 | 0.576 (inactive) | 1.34 | 1.33 | 0.558 | 1 | 0.858 | 1.34 |
| O=C1N(Cc2ccccc2)c2ccccc2C[C@]12N=C(c1ccc(OCCCO)cc1)O[C@@H]2c1ccccc1 | 0.25 | 0.035 | 0.333 | 0.214 (inactive) | 0.796 | 0.914 | 0.498 | 0.935 | 0.271 | 0.736 |
| [N-]=[N+]=Nc1ccccc1[C@H]1OC(c2ccc(OCCCO)cc2)=N[C@@]1(Cc1ccccc1)C(=O)NCCN1CCOCC1 | 1.59 | 1.34 | 1.29 | -1.01 (inactive) | 1.3 | 1.28 | 0.81 | 1.37 | 0.196 | 1.13 |
| CCCNC(=O)[C@@]1(Sc2ccc(C)cc2)CC(=O)N(C2Cc3ccccc3C2)[C@@H]1c1ccc(CO)cc1I | 0.401 | 0.551 | 0.7 | -0.272 (inactive) | -0.189 | -0.0794 | -0.172 | -0.268 | -0.236 | 1.04 |
| CCCCCN1CC=CC23O[C@@H]4/C=C\CCC(C)OC(=O)C4[C@H]2C(=O)N(C(CO)C(C)C)[C@@H]3C1=O (stereo not given in full) | 1.63 | -0.612 | -0.288 | 0.139 (inactive) | 0.0694 | -0.169 | -0.538 | 0.0876 | -0.543 | 1.18 |
| Cc1ccc(S[C@]2(C(=O)NCCN3CCOCC3)CC(=O)N(Cc3ccccc3Cl)[C@@H]2c2ccc(CO)cc2I)cc1 | 1.65 | -0.831 | -0.0429 | -0.849 (inactive) | 0.133 | -0.207 | -1.29 | -0.355 | -1.82 | 1.07 |
| O=C(C1N=C(c2ccc(OCCCO)cc2)N(c2ccccc2)O1)N1CCCCC1 (stereo not given) | 0.984 | 0.88 | 0.0556 | -0.577 (inactive) | 0.648 | 1.22 | -0.0036 | 0.181 | 0.291 | 0.088 |
| COCC(=C=CC[C@H](O)c1ccc(OCCO)cc1)CCO | 1.09 | 0.0019 | 0.273 | -0.51 (inactive) | 0.4 | 0.42 | -0.211 | 0.593 | 0.0604 | 1.43 |
| CC(=O)NCCCC[C@@H]1NC(=O)[C@@H]2C[C@H](C(=O)NCCCCCN)[C@H](c3cccc(OCCO)c3)N2C1=O | 1.05 | 0.681 | 0.0358 | -1.29 (inactive) | 1.24 | 0.533 | 0.504 | 1.33 | 0.823 | 0.488 |
| CCCCCC1=C2CNC(C)(C(=O)OC)C=C2C(C)C1=O (stereo not given) | -0.0215 | 0.827 | 0.865 | 1.23 (inactive) | 0.0992 | -1.1 | -0.476 | -0.713 | -0.52 | 1.16 |
| CCCC#C[Si](O[C@H](CC)c1cn([C@H](C)c2ccccc2)nn1)(C(C)C)C(C)C | 0.2 | 0.313 | -0.212 | -0.383 (inactive) | 0.568 | 0.588 | 0.564 | 0.47 | 0.285 | -0.348 |
| CCOC(=O)C[C@H]1[C@H](OC(=O)Cc2ccc3c(c2)OCO3)[C@@H](NC(=O)c2ccc3ccccc3n2)c2cc(OCCCO)ccc2N1C(=O)c1ccc2ccccc2n1 | 0.138 | 0.0134 | -0.0731 | -1.63 (inactive) | 0.813 | 0.495 | 0.267 | 0.492 | 0.483 | 0.265 |
